A selection: hits, their analogues and other compounds. The true share with any hit is near 2.5%.
miR-21 act: qHTS Assay for Modulators of miRNAs and/orActivators of miR-21; HeLa miR-21 FLuc reporter, luciferase, 48 h; Potency, µM (top dose mostly 38.3 µM), usual class: activators; 340,000 tested, under 10 active; AID 2288, 2010;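 also: miR-21 action dims this reporter so a rising signal means less miR-21 action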
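Compounds were titrated across several concentrations (up to approximately 40 uM) and incubated 48 hours with HeLa miR-21-FLuc reporter cells (miR-21 target sequence downstream of FLuc, endogenous miR-21). Readout was firefly luciferase luminescence after lytic detection reagent.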
TrxR1 substrate: qHTS Assay for Substrates of Mammalian Selenoprotein Thioredoxin Reductase 1 (TrxR1): qHTS; 390,000 compounds, 0.01% hits; Potency, µM (top dose mostly 114 µM); purified TrxR1 substrate turnover, NADPH consumption readout; Thioredoxin reductase 1, cytoplasmic (Rattus norvegicus), O89049; also: nearly all actives have a fitted effect of over 50% in size
Target sequence (O89049 whole entry, looked up): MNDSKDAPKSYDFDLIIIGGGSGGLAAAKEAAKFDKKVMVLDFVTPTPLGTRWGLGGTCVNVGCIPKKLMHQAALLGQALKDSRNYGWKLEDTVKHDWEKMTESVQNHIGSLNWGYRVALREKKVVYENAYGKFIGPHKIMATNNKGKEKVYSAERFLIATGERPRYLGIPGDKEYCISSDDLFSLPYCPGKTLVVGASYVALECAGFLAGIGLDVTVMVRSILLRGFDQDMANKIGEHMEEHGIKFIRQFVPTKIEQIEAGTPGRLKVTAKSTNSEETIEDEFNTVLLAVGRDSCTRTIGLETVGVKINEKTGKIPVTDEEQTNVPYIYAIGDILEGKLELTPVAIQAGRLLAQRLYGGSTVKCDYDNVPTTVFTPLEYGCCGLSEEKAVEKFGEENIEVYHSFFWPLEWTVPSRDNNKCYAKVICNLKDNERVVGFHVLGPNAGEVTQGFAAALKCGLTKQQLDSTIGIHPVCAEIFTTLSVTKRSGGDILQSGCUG
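Rat TrxR1, dispensed at 90 nM, was prereduced with 400 uM NADPH (final) for 5 min at ~22 deg C, then incubated with compound 15 min before 400 uM selenite. A first-read NADPH fluorescence drop versus no-compound background flagged substrates.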
Apoferritin bind: qHTS Assay for Identification of Novel General Anesthetics; Ferritin light chain (Equus caballus), P02791; apoferritin/1-aminoanthracene competitive binding, fluorescence; Potency, µM (top dose mostly 77.5 µM), most hits filed as inhibitors; 350,000 compounds, 0.074% hits; AID 485281, 2010; also: nearly all actives have a fitted effect of over 20% in size
Target sequence (P02791 2-175 limits assumed): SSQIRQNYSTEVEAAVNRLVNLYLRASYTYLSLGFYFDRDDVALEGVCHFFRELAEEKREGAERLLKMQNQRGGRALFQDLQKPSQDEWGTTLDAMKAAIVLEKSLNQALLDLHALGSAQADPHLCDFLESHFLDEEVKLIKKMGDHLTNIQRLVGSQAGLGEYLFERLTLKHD
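Horse-spleen apoferritin (10 uM) was mixed with 50% saturated 1-aminoanthracene in PBS, exposed to compounds for 10 min at room temperature, and read for fluorescence (ex 380 nm, em 535 nm). Competitive displacement was fitted with a four-parameter Hill equation.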
ClpP mod: qHTS Assay for Activators of ClpP | purified B. subtilis ClpP, FRET peptide cleavage, 20 min | AID 651965, 2013 | 340,000 compounds, 1.9% hits | ATP-dependent Clp protease proteolytic subunit (Bacillus subtilis (strain 168)), P80244 | Potency, µM (series often up to 57.5 µM); active = well fitted falling curve with a large enough effect; inconclusive = small, poorly fitted or top-dose-only effect; inactive = no such curve, though single readings can be large or run the other way; also: the source files actives as falling curves though it sought activators and does not explain the sign; nearly all actives have a fitted effect of over 65% in size
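Buffer: 100 mM Tris/HCl pH8, 100 mM KCl, 0.05% low protease BSA, 2.5% glycerol, 0.01% Tween-20. ClpP 10 microg/mL final; 20 min RT; delta FRET normalized to ADEP and DMSO controls.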
rTrxR1 inhibitor: qHTS Assay for Inhibitors of Mammalian Selenoprotein Thioredoxin Reductase 1 (TrxR1): qHTS; Thioredoxin reductase 1, cytoplasmic (Rattus norvegicus), O89049; recombinant rTrxR1, NADPH fluorescence consumption, selenite substrate; Potency, µM (series often up to 114 µM), actives largely listed as inhibitors; 390,000 compounds, 1% hits; also: nearly all actives have a fitted effect of over 65% in size
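Rat TrxR1 (90 nM in the dispensed reagent) was pre-reduced with 400 uM NADPH for 5 min at room temperature, then incubated with compound for 15 min. After 400 uM selenite was added, NADPH fluorescence (Ex 340/Em 450 nm) was followed for 8 min.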
Hits are given with their value; . = inactive; ? = inconclusive; / = no result given; ! = repeats disagree; [ ] = remark or other dose. Unless noted, calls follow the shape of the dose curve; as a rule, active = well fitted curve in the direction sought with a large enough effect; inconclusive = small, poorly fitted or top-dose-only effect, or another doubt; inactive = no such curve, though single readings can be large; an effect the other way counts as inactive or inconclusive.

SMILES	miR-21 act	TrxR1 substrate	Apoferritin bind	ClpP mod	rTrxR1 inhibitor
CCOC(=O)C1=C(CCl)NC(=O)NC1c1ccc2c(c1)OCO2 (configuration not stated)	.	.	.	/	11.2µM
C=C(C)C(=O)N1CC2(CC(c3cccc(NC(=O)/C=C\C=C/C)c3)=NO2)C[C@H]1C(N)=O (some centres not stated)	.	.	.	.	20µM
CC(C(O)c1cc(=O)c(OCc2ccccc2)co1)[N+](=O)[O-] (configuration not stated)	/	.	/	.	.
Cc1ccc(NC(=O)C(C)c2cccc(C(=O)c3ccccc3)c2)cc1O (configuration not stated)	.	.	.	20µM	.
CC(=O)c1ccc(Sc2nnnn2-c2ccccc2)c([N+](=O)[O-])c1	.	.	.	.	7.9µM
CCCN(CC(=O)Nc1ccccc1C)C(=O)c1ccc(-c2ccc([N+](=O)[O-])cc2)o1	/	.	/	.	3.5µM
O=C(CCc1ccccc1)Nc1cc(Cl)ccc1O	.	.	5.62µM	.	.
COc1cc(/C=C/C(=O)OCC(=O)NCc2ccco2)ccc1O	/	.	/	.	50µM
Cc1ccc(C(=O)CSc2nc(C)cc(=O)[nH]2)cc1	.	.	.	.	.
CCOC(=O)N1CCc2c(sc3c2C(=O)NC(c2ccc(N(C)C)cc2)N3)C1 (configuration not stated)	.	.	.	.	.
CN(Cc1ccco1)S(=O)(=O)c1nnc(NC(=O)c2cccc(Cl)c2)s1	.	.	.	.	25.1µM!
CCN1CCN(c2nc3c(S(=O)(=O)c4ccc(Br)cc4)nnn3c3ccsc23)CC1	.	.	.	.	.
COc1ccc(N2CCN(CC(=O)c3ccccc3)CC2)cc1	.	.	.	/	?
CC(C)CCNC(=O)c1cc2c(=O)n3ccccc3nc2s1	.	.	.	/	45µM
N#Cc1nc(-c2ccc(COc3ccccc3)o2)oc1NCc1ccccc1	.	.	.	20µM	.
Cc1ccc(NC(=O)CCn2c(=O)c3cccn3c3ccccc32)c(Cl)c1	.	.	.	.	.
Cc1cccc(-c2noc(-c3cc(C(C)C)[nH]n3)n2)c1	.	.	16µM	.	.
CN1C(=O)/C(=C\C(=O)c2cccs2)c2ccccc21	?	.	?	/	.
N#CCc1ccc(NC(=O)/C=C/c2ccc([N+](=O)[O-])o2)cc1	?	.	.	.	16µM
COc1cccc(OC)c1OCCNC(C)(C)C	.	.	.	32µM	.
C/C=C\C(=O)Nc1cccc(C2=NOC3(C2)C[C@H](C(N)=O)N(C(=O)/C=C/CC)C3)c1 (some centres not stated)	.	.	.	.	.
FC(F)(F)c1nc(=S)c2ccccc2[nH]1	.	.	.	.	4.5µM
Cc1ccc(C)c(NC(=O)Nc2csc3c2CCCC3)c1	.	.	.	.	.
CCc1ccc(NC(=O)C(=O)NCCc2sc(-c3ccc(C)cc3)nc2C)cc1	.	.	.	.	.
N#C/C(=C\c1ccc([N+](=O)[O-])o1)C(=O)Nc1ccc(F)cc1	.	.	.	/	3.2µM
SMILES	miR-21 act	TrxR1 substrate	Apoferritin bind	ClpP mod	rTrxR1 inhibitor
COc1ccc(OCc2ccc(-c3nc(C#N)c(N4CCC(C)CC4)o3)o2)cc1	.	.	.	25.1µM	.
CC1=C(C(=O)OC(C)C)C(c2cccnc2)C2=C(CC(C)(C)CC2=O)N1 (configuration not stated)	.	.	.	28.2µM	.
CN1CC=C2C(C#N)=C(N)C(C#N)(C#N)C(CCc3ccccc3)C2C1 (configuration not stated)	.	.	.	28µM	?
COc1ccc(N(C)C(=O)CCn2cnc3onc(-c4ccc(F)cc4)c3c2=O)c(OC)c1	.	.	.	.	.
COCCOC(=O)c1cc(C(=O)c2cc(F)ccc2O)coc1=N	.	.	.	15.8µM	.
CCOC(=O)N1CCc2c(sc3c2c(=O)n(Cc2ccccc2)c(=O)n3Cc2c(F)cccc2Cl)C1	.	.	.	.	.
Cc1nn(-c2ccc(F)cc2F)c2c1-c1nc(N3CCCC3)ncc1CC2	.	.	.	32µM	.
C1=CC2c3ccccc3NC(c3ccncc3)C2C1 (configuration not stated)	.	.	?	.	7.94µM
CCCN1/C(=C2/SC(=S)N(CC)C2=O)C=Cc2ccccc21	.	.	.	.	.[11.4 µM]
O=C(CSc1nc2ccccc2c(=O)[nH]1)c1ccc(O)c(O)c1	.	.	.	.	50µM
CCOC(=O)c1cnn(-c2nc(-c3ccccc3)cs2)c1C(F)(F)F	.	.	?	32µM	.
CCCOc1ccc(C2c3c(-c4ccccc4O)n[nH]c3C(=O)N2CCc2ccccc2)cc1OCC (configuration not stated)	.	.	.	.	.
CCC1CN(C(=O)N2CCC(C(=O)NCCN(C)C)CC2)c2ccccc2O1 (configuration not stated)	.	.	?	.	.
Cc1ccccc1CNC(=O)c1ccc2nc(SCc3ccc(F)cc3)n(C)c2c1	.	.	.	.	.
COC(=O)C1=CN(CC2CCCO2)C=C(C(=O)OC)C1c1ccccc1C(F)(F)F (configuration not stated)	.	.	.	31.6µM	.
Cc1cccc(NC(=O)c2ccc(C(=O)c3ccccc3)o2)c1	.	.	.	22µM	.
COc1cc(C(=O)N(Cc2cccnc2)Cc2cc3cc4c(cc3[nH]c2=O)OCCO4)cc(OC)c1OC	.	.	.	28.2µM	.
CCCCNc1nc(Oc2ccc(=O)n(-c3ccccc3)n2)nc(N(C)C)n1	.	.	.	.	.
COc1ccc(C(=O)NCS(=O)(=O)c2ccc(C)cc2)cc1	.	.	.	.	28.2µM
Cc1nc2nc(SCC(=O)NCCc3ccc(Cl)cc3)nn2c(C)c1Cc1ccccc1	.	.[2.29 µM]	.	.	.
CCOC(=O)c1cc(C)[nH]c(=O)c1C#N	.	.	.	.	.
CCOc1ccc(CC2NCCc3cc(OCC)c(OCC)cc32)cc1OCC (configuration not stated)	.	.	.	.	50.1µM
CCC(C)Sc1ccc(-c2nc3ccc(C)cn3c2NC2CCCCC2)cc1 (configuration not stated)	/	.	/	.	.
Cc1cc(C)n(-c2nnc(Nc3ccc(C(C)C)cc3)c3ccccc23)n1	.	.	.	.	.
